PubChem BioAssay AID449739 (Vanderbilt High Throughput Screening Facility, 2010)
In all, about 100,000 compounds went through this assay and about 4,200 (4.2%) were called active.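 Rule for the calls: active = single-dose well whose peak fluorescence ratio is a statistical outlier from its plate by either plate-standardised score or position-corrected B-score; inactive = the rest.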 For the sample, actives were picked, then their nearest neighbours and some compounds at random.

Molecular target: Voltage-dependent T-type calcium channel subunit alpha-1H (Homo sapiens) (UniProt O95180)
Experiment: Cav3.2 calcium influx blockers – cell-based, Fluo-4 calcium fluorescence, FDSS, MLSMR library, primary screen (AID 449739)
Conditions: Cav3.2-expressing cells, at 10 µM, stronger effect = lower value

Sequence of Voltage-dependent T-type calcium channel subunit alpha-1H (Homo sapiens) (O95180 whole entry, looked up): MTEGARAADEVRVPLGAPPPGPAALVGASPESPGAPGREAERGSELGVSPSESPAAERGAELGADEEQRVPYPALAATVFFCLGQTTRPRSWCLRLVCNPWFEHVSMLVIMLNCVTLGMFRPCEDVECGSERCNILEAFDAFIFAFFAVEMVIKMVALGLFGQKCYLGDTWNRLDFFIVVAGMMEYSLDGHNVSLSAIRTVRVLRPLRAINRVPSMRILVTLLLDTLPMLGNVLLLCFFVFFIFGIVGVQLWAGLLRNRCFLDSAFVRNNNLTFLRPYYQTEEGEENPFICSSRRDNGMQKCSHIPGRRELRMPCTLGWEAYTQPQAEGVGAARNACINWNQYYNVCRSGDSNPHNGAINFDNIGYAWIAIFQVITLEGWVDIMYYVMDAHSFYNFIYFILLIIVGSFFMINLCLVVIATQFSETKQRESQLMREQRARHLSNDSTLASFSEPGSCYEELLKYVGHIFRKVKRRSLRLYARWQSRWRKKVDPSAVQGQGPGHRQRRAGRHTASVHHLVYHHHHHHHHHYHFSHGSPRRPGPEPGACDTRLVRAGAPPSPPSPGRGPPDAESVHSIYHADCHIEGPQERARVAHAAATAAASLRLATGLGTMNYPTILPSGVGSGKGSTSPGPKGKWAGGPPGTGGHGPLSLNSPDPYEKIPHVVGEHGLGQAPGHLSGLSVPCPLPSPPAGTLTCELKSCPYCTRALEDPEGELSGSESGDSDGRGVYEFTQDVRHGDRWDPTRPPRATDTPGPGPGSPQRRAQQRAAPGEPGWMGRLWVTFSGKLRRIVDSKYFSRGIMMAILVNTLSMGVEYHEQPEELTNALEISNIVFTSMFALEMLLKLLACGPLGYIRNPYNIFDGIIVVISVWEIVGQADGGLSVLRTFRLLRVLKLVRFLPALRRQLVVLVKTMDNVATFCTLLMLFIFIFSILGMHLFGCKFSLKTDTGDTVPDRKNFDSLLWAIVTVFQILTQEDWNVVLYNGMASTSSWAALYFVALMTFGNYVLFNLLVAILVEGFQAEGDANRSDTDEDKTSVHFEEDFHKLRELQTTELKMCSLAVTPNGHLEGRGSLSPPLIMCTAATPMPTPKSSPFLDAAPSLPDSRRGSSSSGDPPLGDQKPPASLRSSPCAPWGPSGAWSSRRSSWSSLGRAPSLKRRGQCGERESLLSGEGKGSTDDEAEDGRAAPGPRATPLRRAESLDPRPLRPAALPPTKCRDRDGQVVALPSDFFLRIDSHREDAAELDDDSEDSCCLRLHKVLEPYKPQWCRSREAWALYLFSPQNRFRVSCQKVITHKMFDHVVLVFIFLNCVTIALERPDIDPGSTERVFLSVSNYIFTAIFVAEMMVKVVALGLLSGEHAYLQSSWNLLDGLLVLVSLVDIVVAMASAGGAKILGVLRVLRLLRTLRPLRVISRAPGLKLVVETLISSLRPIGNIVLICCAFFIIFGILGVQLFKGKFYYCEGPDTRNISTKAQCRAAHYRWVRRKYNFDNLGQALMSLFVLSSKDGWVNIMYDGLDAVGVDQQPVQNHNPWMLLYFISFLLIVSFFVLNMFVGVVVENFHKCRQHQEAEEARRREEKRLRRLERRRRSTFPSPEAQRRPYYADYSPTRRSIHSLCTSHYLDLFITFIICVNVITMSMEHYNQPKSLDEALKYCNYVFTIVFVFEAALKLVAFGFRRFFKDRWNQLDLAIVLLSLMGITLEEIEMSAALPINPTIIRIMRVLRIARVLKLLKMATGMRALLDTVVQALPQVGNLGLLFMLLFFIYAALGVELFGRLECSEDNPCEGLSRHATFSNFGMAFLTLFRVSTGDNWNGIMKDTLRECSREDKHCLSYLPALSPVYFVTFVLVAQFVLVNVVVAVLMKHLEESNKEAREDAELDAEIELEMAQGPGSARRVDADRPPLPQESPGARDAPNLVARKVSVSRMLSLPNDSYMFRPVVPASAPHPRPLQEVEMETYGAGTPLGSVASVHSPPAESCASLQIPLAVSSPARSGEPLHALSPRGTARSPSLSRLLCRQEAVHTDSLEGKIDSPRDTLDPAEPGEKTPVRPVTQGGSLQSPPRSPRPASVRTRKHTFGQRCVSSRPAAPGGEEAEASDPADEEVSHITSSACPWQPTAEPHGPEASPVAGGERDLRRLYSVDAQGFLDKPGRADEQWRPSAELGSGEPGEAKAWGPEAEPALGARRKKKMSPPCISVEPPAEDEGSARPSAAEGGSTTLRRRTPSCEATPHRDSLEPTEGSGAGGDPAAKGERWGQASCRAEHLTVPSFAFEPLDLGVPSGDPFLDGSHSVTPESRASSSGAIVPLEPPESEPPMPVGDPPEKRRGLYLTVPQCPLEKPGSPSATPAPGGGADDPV

B-score, active:
CCOc1ccccc1Oc1cn[nH]c1-c1ccc(OC)cc1O -3.81
Cc1ccc(C)c(NC(=O)C2Cc3ccccc3CN2C(=O)OCc2ccccc2)c1 (stereo unspecified) -6.09
COc1ccc(NC(=O)CSc2nc(NS(=O)(=O)c3ccc(C)cc3)cc(=O)[nH]2)cc1 -6.39
CC(Sc1nc2ccccc2c(=O)n1Cc1ccco1)C(=O)c1ccccc1 (stereo unspecified) -4.25
COc1ccc(-c2nc3ccccc3n2CCC(C)C)cc1OC -6.94
Nc1c(-c2cccc(Cl)c2)cnn1-c1cccc([N+](=O)[O-])c1 -4.85
COc1ccc(Cl)cc1NC(=O)CN(C)C(=O)CNC(=O)C12CC3CC(CC(C3)C1)C2 -3.51
O=C(NCc1ccco1)c1cc2sccc2n1Cc1ccc(F)cc1 -5.53
Cc1[nH]n(-c2cccc(Cl)c2)c(=O)c1-c1ccc(Cl)cc1 -7.48
CCOC(=O)C1Cn2c(nc3c(c2=O)C(C)(CC)Cc2ccccc2-3)S1 (stereo unspecified) -9.41

B-score, inactive:
CC1CC(C)CN(CC(=O)N2c3ccccc3CCc3ccccc32)C1 (stereo unspecified) -3.85
O=C(c1ccco1)N1CCN(C(=O)C2c3ccccc3Oc3ccccc32)CC1 0.29
O=C(Nc1cccc2ncccc12)c1ccc(-c2ccc(Cl)cc2Cl)o1 -0.641
Cc1cc2cc3c(N)[nH]nc3nc2cc1C 0.083
COC(=O)Cc1nc2ccccc2[nH]1 0.0867
CC1(C)CC(=O)C2=C(C1)N=C1SCCC(=O)N1C2c1ccc(C(F)(F)F)cc1 (stereo unspecified) -1.88
Cc1ccc2cc(CCNC(=O)c3ccc4c(c3)OCO4)c(=O)[nH]c2c1 0.446
CC(C)(C)NCC(O)COc1cccc2[nH]c(=O)[nH]c12 (stereo unspecified) 2.63
Cn1cnc([N+](=O)[O-])c1Sc1ccccc1 0.333
CNC(=O)c1[nH]cnc1C(=O)N[C@@H](CC(C)C)C(=O)OC(C)(C)C 0.371
COc1cccc(N(CC(=O)Nc2cccc(N(C)S(C)(=O)=O)c2)S(C)(=O)=O)c1 -1.19
CCN(CC)C(=O)CC(c1ccc2c(c1)OCO2)c1c(OC)cc(OC)c2c(-c3ccccc3)cc(=O)oc12 (stereo unspecified) -1.45
COc1ccc(CCNC(=O)C2CC3Cn4c(nc5cc(C)c(C)cc54)C3N2C)cc1 (stereo unspecified) 0.841
COc1cc(OC)c2ccc(=O)oc2c1C(CCN1CCN(c2ccccc2)CC1)c1ccc2c(c1)OCO2 (stereo unspecified) -0.318
CCOC(=O)Cc1csc(NC(=O)C(C)(C)C)n1 0.211
CC(C)[C@@H]1NC(=O)c2cc([N+](=O)[O-])cc(I)c2NCCC[C@@H](C(=O)NC(CC(=O)O)C(N)=O)NC(=O)[C@H](CO)NC1=O (stereo partly specified) 0.105
CC(C)CC(CO)N1CCN(C(=O)c2ccc(Cl)cc2Cl)CCC1=O (stereo unspecified) 0.363
COC/C=C/C1=CC2=CC(=O)C(C)(OC(=O)CCC(=O)OC)C(=O)C2=CO1 (stereo unspecified) -0.853
CCCCN1C(=S)NC[C@@H]1C(C)CC (stereo partly specified) -0.603
CC1(c2nnc(-c3ccncc3)o2)CC(c2cccnc2)=NO1 (stereo unspecified) 0.534
Cc1nc(C)c(C(=O)N(c2ccc(C)c(C)c2)C(C(=O)NCc2ccco2)c2ccccc2)s1 (stereo unspecified) -0.655
O=C(c1cccc2ccccc12)N1CCN(c2ccccc2F)CC1 -2.56
CC(C)(C)NC(=O)NC(=O)COC(=O)CCC1CCCCC1 -0.871
Cc1ccc(S(=O)(=O)NCC(=O)N2CCN(c3ccccn3)CC2)cc1 0.189
COc1ccc(OC)c(/C=N/NC(=O)CSc2nnc(C)n2-c2ccccc2)c1 2
O=C(c1ccccc1)N1CCN(C(=O)N2CCCCC2)CC1 1.15
COc1ccc(SCc2noc(C(=O)NCC3CCCO3)c2C(=O)O)cc1 (stereo unspecified) 1.72
CCOC(=O)CN1C(=O)C(=O)c2cc(C)ccc21 0.0584
CC(C)Oc1ccc(CCc2n[nH]c(=S)n2Cc2ccccc2)cc1 -1.48
O=C(/C=C/c1cccs1)c1cc(Cl)ccc1OC(=O)N1CCOCC1 -1.17
Cn1cc([N+](=O)[O-])c(C(=O)Nc2ccc3c(c2)OCCO3)n1 0.353
Cc1nn(CC(=O)Nc2nc3ccccc3s2)c(C)c1[N+](=O)[O-] -1.65
COc1ccc(Cl)cc1C(=O)NCC#N 0.746
Cc1cc(C)c2nc(NC(=O)c3ccc4c(c3)OCO4)sc2c1 0.981
CCOC(=O)c1cccc(NC(=O)c2ccc(F)cc2F)c1 0.631
CCCc1[nH]nc2c1C(c1ccc(OC)c(Cn3nc(C)c(Br)c3C)c1)C(C#N)=C(N)O2 (stereo unspecified) -0.964
N#CCc1c(C#N)c(N)nc(N2CCCC2)c1C#N 0.949
C#CCNC(=O)C1=C[C@@H](c2ccccc2)[C@H](CCCO)[C@@H](OCC)O1 1.09
CCOC(=O)C1Nc2ccc(C(F)(F)F)cc2C2C=CCC12 (stereo unspecified) -0.137
COc1cccc(NC(=O)c2ccccc2SC)c1 0.424
C[C@@H]1NC(=O)c2cc([N+](=O)[O-])cc(F)c2NCCC[C@@H](C(N)=O)NC(=O)[C@H](CC(N)=O)NC1=O 0.0125
COc1cc(/C=N\NC(=O)CNC(=O)c2cccc([N+](=O)[O-])c2)ccc1O 0.194
O=C(Nc1ccccc1)N1CCN(Cc2ccccc2)CC1 0.4
C[C@@H](C(=O)N1CCNCC1)n1cc(CCC(=O)O)nn1 0.81
CC(C)c1ccc(N2CCN(C(=O)c3ccccc3NC(=O)/C=C(\C(=O)O)c3ccccc3)CC2)cc1 -0.303
O=c1c2ccccc2c(-c2ccc(F)cc2)nn1-c1ccc(C(F)(F)F)cc1 0.392
